# Measured values taken from PubChem BioAssay (EPA / NIEHS).
# Several values for one entry are separate records, joined by “and”; a condition that tells them apart may be missing. Identical values can stand only once. Inconclusive results are not listed. Where a structure was tested more than once in an assay, its records may differ in their call. Activity calls are given as the source filed them. How the source made its calls, unless noted: active means hit-call score of the fitted dose curve at least 0.9, where 1 is the maximum; inactive means score below 0.9.
# Tests used:
# [1] = read-out: Tumor necrosis factor (Homo sapiens) (UniProt P01375); test: BSK_BT_xTNFa: BioMAP Diversity Plus: BT Assay for Tumor necrosis factor alpha (TNF-alpha) Biomarker Activity (AID 2284230); conditions: primary human B cells with PBMC
# Summary of the method: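 Endpoint derived in the positive direction versus DMSO vehicle. Cells: B cells together with PBMC, exposed 24 h before TNF-alpha in the medium was read on the Luminex xMAP platform.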
# [2] = read-out: Vascular cell adhesion molecule 1 (VCAM1), VCAM1 (gene 7412); test: BSK_MyoF_VCAM1: BioMAP Diversity Plus: MyoF Assay for Vascular cell adhesion molecule 1 (VCAM1) Biomarker Activity (AID 2284231); conditions: primary human lung fibroblasts
# Summary of the method: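 MyoF system, lung fibroblasts; 24 h post-dose; VCAM-1 by ELISA; gain-of-signal fit vs DMSO baseline.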
# [3] = UKN4_HCS_LUHMES_cell_viability: Viability Assessment in the University of Konstanz (UKN) Leist Lab Neurite Outgrowth Assay in human LUHMES cells (UKN4) (AID 2284232)
# Summary of the method: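 LUHMES precursors differentiated 2 days, replated at 30000 cells/well without cAMP/GDNF, then compound-treated 24 h. Viability from Hoechst H-33342 and calcein-AM live staining (30 min) by high-content fluorescence imaging; bidirectional fit versus DMSO.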
# [4] = UKN2_HCS_IMR90_cell_viability: Viability Assessment in the University of Konstanz (UKN) Leist Lab Neural Crest Cell Migration Assay in human induced IMR90 Pluripotent Stem Cells (UKN2) (AID 2284233);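 further: viability of neural crest cells differentiated from IMR90 iPSC measured by calcein-AM fluorescence imaging; cells exposed to compound for 24 h after a 24 h migration phase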
# Summary of the method: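 iPSC-derived (IMR90) neural crest cells seeded around silicone stoppers on PLO/laminin/fibronectin; after 24 h migration in N2-S with EGF/FGF, chemical added for 24 h. Calcein-AM/Hoechst stained 30 min, high-content imaged; bidirectional fit versus DMSO.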
# [5] = read-out: Actin alpha 1 (ACTA1), ACTA1 (gene 58); test: BSK_MyoF_ACTA1: BioMAP Diversity Plus: MyoF Assay for Actin alpha 1 (ACTA1) Biomarker Activity (AID 2284244); conditions: primary human lung fibroblasts
# Summary of the method: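 Human lung fibroblast (MyoF system) cultures dosed with test chemical; alpha-SMA measured by ELISA 24 h after dosing, normalized to DMSO control. Cytotoxicity tracked in parallel cultures by SRB total-protein staining.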
# [6] = read-out: Interleukin 2 (IL2), IL2 (gene 3558); test: BSK_BT_xIL2: BioMAP Diversity Plus: BT Assay for Interleukin 2 (IL2) Biomarker Activity (AID 2284245); conditions: primary human B cells with PBMC
# Summary of the method: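 Human B cell plus PBMC co-culture, 24 h after chemical dosing; secreted IL-2 quantified by Luminex xMAP multiplex, fitted for signal gain against DMSO baseline.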
# [7] = read-out: Basic fibroblast growth factor (bFGF), FGF2 (gene 2247); test: BSK_MyoF_bFGF: BioMAP Diversity Plus: MyoF Assay for Basic fibroblast growth factor (bFGF) Biomarker Activity (AID 2284246); conditions: primary human lung fibroblasts
# Summary of the method: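 Human lung fibroblast cultures were dosed and measured 24 h later in 96-well format. bFGF biomarker levels quantified by ELISA, with activity fitted in the positive direction against DMSO.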
# [8] = read-out: Collagen IV, COL4A1 (gene 1282); test: BSK_MyoF_CollagenIV: BioMAP Diversity Plus: MyoF Assay for Collagen IV Biomarker Activity (AID 2284247); conditions: primary human lung fibroblasts
# Summary of the method: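 Primary human lung fibroblasts (MyoF system) dosed 24 h; Collagen IV measured by ELISA. Activity fitted in positive direction against DMSO; cytotoxicity tracked by SRB total-protein staining in parallel cultures.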
# [9] = read-out: Interleukin-8 (IL8), CXCL8 (gene 3576); test: BSK_MyoF_IL8: BioMAP Diversity Plus: MyoF Assay for Interleukin-8 (IL8) Biomarker Activity (AID 2284261); conditions: primary human lung fibroblasts
# Summary of the method: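 Lung fibroblasts (human primary) → chemical exposure → 24 h → IL-8 measured by ELISA. Signal increase scored versus DMSO control.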
# Decorin, DCN (gene 1634) = test: BSK_MyoF_Decorin: BioMAP Diversity Plus: MyoF Assay for Decorin Biomarker Activity (AID 2284265); conditions: primary human lung fibroblasts
# Summary of the method: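 ELISA readout of decorin, 24 h post-dosing; primary human lung fibroblast (MyoF) culture; gain-of-signal fit vs DMSO baseline.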
# [10] = BSK_MyoF_SRB: Viability Assessment in the BioMAP Diversity Plus: MyoF Assay (AID 2284267); conditions: primary human lung fibroblasts;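 further: total protein by SRB absorbance in parallel cultures as cytotoxicity measure; cells assessed 24 h after compound addition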
# Summary of the method: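 Human lung fibroblasts, 24 h after chemical dosing; total protein measured by 0.1% sulforhodamine B staining after 10% TCA fixation, read at 560 nm, fitted relative to DMSO baseline.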
# [11] = read-out: Matrix Metallopeptidase 1 (MMP1), MMP1 (gene 4312); test: BSK_MyoF_MMP1: BioMAP Diversity Plus: MyoF Assay for Matrix Metallopeptidase 1 (MMP1) Biomarker Activity (AID 2284268); conditions: primary human lung fibroblasts
# Summary of the method: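 Cells: human lung fibroblasts. Exposure: 24 h chemical dosing. Detection: ELISA for MMP1. Analysis: upward fitting against DMSO negative control.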
# [12] = ATG_ERE_CIS: Attagene CIS-FACTORIAL HepG2 Assay for Estrogen Response Element (ERE) (AID 2282940); conditions: HepG2 ERE cis-reporter, Attagene RNA transcript; actives raise or lower the signal
# Summary of the method: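 Readout: reporter mRNA induction by RT-PCR, FAM-labelled primer extension, HpaI digestion and capillary electrophoresis, 24 h after dosing transfected HepG2 cells. Endogenous transcription factors act on cis-element-regulated reporters. Gain or loss fitted against DMSO.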
# [13] = target: Estrogen receptor (Homo sapiens) (UniProt P03372); test: ATG_ERa_TRANS: Attagene TRANS-FACTORIAL HepG2 Assay for human Estrogen Receptor alpha (ERa) (AID 2282970; active means hit-call score of the fitted dose curve at least 0.9, where 1 is the maximum); conditions: HepG2 Attagene TRANS ERa GAL4 reporter, mRNA
# Sequence of Estrogen receptor (Homo sapiens) (P03372 whole entry, looked up, the tested form may be a part): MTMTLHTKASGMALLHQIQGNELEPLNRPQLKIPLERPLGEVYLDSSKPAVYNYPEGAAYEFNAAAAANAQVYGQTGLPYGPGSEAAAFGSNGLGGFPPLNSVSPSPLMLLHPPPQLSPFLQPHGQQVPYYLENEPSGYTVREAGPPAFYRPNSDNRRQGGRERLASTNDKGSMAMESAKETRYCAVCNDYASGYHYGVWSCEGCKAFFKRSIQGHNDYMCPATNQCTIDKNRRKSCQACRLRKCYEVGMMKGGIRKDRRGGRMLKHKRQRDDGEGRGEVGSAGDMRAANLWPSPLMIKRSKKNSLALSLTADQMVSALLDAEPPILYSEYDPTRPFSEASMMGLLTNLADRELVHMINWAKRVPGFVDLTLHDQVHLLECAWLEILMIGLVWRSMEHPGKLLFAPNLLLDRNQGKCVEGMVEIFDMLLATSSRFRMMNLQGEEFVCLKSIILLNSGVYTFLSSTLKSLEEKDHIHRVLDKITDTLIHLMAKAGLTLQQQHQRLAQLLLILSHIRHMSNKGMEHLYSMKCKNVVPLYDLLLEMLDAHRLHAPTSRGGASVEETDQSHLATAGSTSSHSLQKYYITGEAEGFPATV
# Summary of the method: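 After 24 h of compound treatment, RNA from HepG2 cells bearing transfected GAL4-UAS reporter constructs is converted to cDNA, amplified and fluorescently labelled. Capillary electrophoresis resolves the ERa-linked reporter; DMSO serves as negative control.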
# [14] = system: Sodium/Iodide Symporter (NIS), SLC5A5 (gene 6528); test: CPHEA_Stoker_NIS_Inhibition_RAIU: CPHEA's Radioactive Iodide Uptake (RAIU) Assay for Sodium/Iodide Symporter (NIS) Inhibition, Stoker and Laws Labs (AID 2283841; active means hit-call score of the fitted dose curve at least 0.9, where 1 is the maximum)
# Summary of the method: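 Test chemicals, six concentrations from 0.001 to 100uM in 0.5% DMSO, were co-incubated with carrier-free 125I (final 329pM) on hNIS-HEK293T-EPA monolayers in pH 7.4 HEPES-buffered HBSS. Plates stood 2 hours at room temperature, then were washed cold and counted.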
# [15] = read-out: Vascular cell adhesion molecule 1 (VCAM1), VCAM1 (gene 7412); test: BSK_BF4T_VCAM1: BioMAP Diversity Plus: BF4T Assay for Vascular cell adhesion molecule 1 (VCAM1) Biomarker Activity (AID 2284249); conditions: primary human bronchial epithelial cells with fibroblasts
# Summary of the method: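 Human bronchial epithelial cell and dermal fibroblast co-culture exposed 24 h. VCAM-1 measured by ELISA; parallel SRB total-protein staining for cytotoxicity. Fitted in positive direction relative to DMSO.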
# [16] = read-out: Interleukin-8 (IL8), CXCL8 (gene 3576); test: BSK_BF4T_IL8: BioMAP Diversity Plus: BF4T Assay for Interleukin-8 (IL8) Biomarker Activity (AID 2284263); conditions: primary human bronchial epithelial cells with fibroblasts
# Summary of the method: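 Human bronchial epithelial cells with dermal fibroblasts co-culture; IL-8 measured by ELISA 24 hours after dosing, fitted vs DMSO. Cytotoxicity tracked in parallel cultures by SRB total-protein staining.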
# [17] = read-out: Interleukin-8 (IL8), CXCL8 (gene 3576); test: BSK_IMphg_IL8: BioMAP Diversity Plus: IMphg Assay for Interleukin-8 (IL8) Biomarker Activity (AID 2284277); conditions: primary human endothelial cells with macrophages
# Summary of the method: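 Co-culture of human venular endothelial cells and macrophages exposed to chemicals for 24 h; IL-8 quantified by ELISA and compared against the DMSO baseline, with SRB total-protein staining in parallel cultures for cytotoxicity.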
# [18] = read-out: Interleukin-1 alpha (IL1a), IL1A (gene 3552); test: BSK_IMphg_IL1a: BioMAP Diversity Plus: IMphg Assay for Interleukin-1 alpha (IL1a) Biomarker Activity (AID 2284290); conditions: primary human endothelial cells with macrophages
# Summary of the method: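 Human venular endothelial cells co-cultured with macrophages, IMphg system. IL-1α is measured by ELISA 24 h after dosing and fitted in the positive direction against DMSO. Cytotoxicity is assessed by SRB staining of parallel cultures.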
# [19] = ATG_GAL4_TRANS: Attagene TRANS-FACTORIAL HepG2 Assay for GAL4 (Internal Marker) (AID 2282976; active means hit-call score of the fitted dose curve at least 0.9, where 1 is the maximum); conditions: HepG2 Attagene TRANS GAL4 internal marker reporter
# Summary of the method: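 RT-PCR/capillary electrophoresis readout of reporter mRNA. HepG2, transient MRTU transfection (GAL4-UAS reporters), 24 h compound exposure. Background-control endpoint, positive direction vs DMSO baseline.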
# Sequence of Tumor necrosis factor (Homo sapiens) (P01375 whole entry, looked up): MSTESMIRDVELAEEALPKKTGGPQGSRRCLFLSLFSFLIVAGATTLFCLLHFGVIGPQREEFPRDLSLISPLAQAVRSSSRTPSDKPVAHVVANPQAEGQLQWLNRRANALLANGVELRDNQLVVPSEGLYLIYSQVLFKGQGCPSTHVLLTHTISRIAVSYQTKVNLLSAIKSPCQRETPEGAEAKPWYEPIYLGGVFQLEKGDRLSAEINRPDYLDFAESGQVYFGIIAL
smiles,measurement,setting,value
Oc1cccc2ccccc12,outcome,[1],inactive
same,outcome,[2],inactive
same,outcome,[3],inactive
same,outcome,[4],inactive
same,outcome,[5],inactive
same,outcome,[6],inactive
same,outcome,[7],inactive
same,outcome,[8],inactive
same,AC50,[9],6.06 µM (active)
same,outcome,"Decorin, DCN (gene 1634)",inactive
same,outcome,[10],inactive
same,AC50,[11],12.1 µM (active)
COc1ccc2ccccc2c1,outcome,[12],inactive
same,outcome,[13],inactive
OC(C(F)(F)F)(C(F)(F)F)C(O)(C(F)(F)F)C(F)(F)F,outcome,[14],inactive
same,AC50,[1],41.9 µM (active) and 40.2 µM (active)
same,AC50,[2],45.7 µM (active) and 41.7 µM (active)
same,AC50,[5],26.7 µM (active) and 22.3 µM (active)
same,AC50,[6],46 µM (active) and 48.1 µM (active)
same,outcome,[7],inactive
same,AC50,[8],13.6 µM (active) and 13.9 µM (active)
same,AC50,[15],18.9 µM (active)
same,outcome,[15],inactive
same,outcome,[9],inactive
same,AC50,[16],0.218 µM (active)
same,outcome,[16],inactive
same,AC50,"Decorin, DCN (gene 1634)",30 µM (active) and 46.7 µM (active)
same,AC50,[10],36.7 µM (active) and 37.8 µM (active)
same,AC50,[11],48.4 µM (active) and 47.9 µM (active)
same,AC50,[17],5.86 µM (active)
same,outcome,[17],inactive
same,AC50,[18],7.66 µM (active)
same,outcome,[18],inactive
CCCCCCOC(=O)CCCCCCCC(=O)OCCCCCC,outcome,[19],inactive
F[B-](F)(F)F,AC50,[14],0.82 µM (active)
CN(C)N=Nc1ccccc1,outcome,[19],inactive
CCCc1c(OCCCCc2nn[nH]n2)ccc(C(C)=O)c1O,outcome,[12],inactive
same,outcome,[13],inactive
CNCCC(Oc1ccc(C(F)(F)F)cc1)c1ccccc1 (stereo not given),AC50,[3],18.6 µM (active)
same,AC50,[4],24.8 µM (active)
